The values that follow come from PubChem BioAssay (NCI).

Molecules are shown by their SMILES. This is part of a sample that, as a whole, favours compounds with a hit. Of some 79,000 tested, about 15% had one in any assay. Values without a mark were called inactive. Activity calls are given as the source filed them. Rule as the data show it: active = growth inhibition above about 70%; inactive = the rest.

Assay [1] can be described thus: NCI Yeast Anticancer Drug Screen. Data for the rad50 strain (AID 155).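 Also: 0% = growth of vehicle-only cultures of the same strain.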 The settings on record: S. cerevisiae rad50 strain growth inhibition, stronger effect = higher value. The procedure, abridged:
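Readout: growth inhibition relative to vehicle-treated cultures. Compound exposure was carried out in a genetically defined yeast strain deficient in DNA damage repair.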

Assay [2] is described as follows: NCI Yeast Anticancer Drug Screen. Data for the mec2-1 strain (AID 157). The settings on record: S. cerevisiae mec2-1 strain, stronger effect = higher value. The procedure, abridged:
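Readout is yeast growth inhibition, normalised to vehicle-treated controls, in the mec2-1 strain exposed to compound.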

A short description of assay [3]: NCI Yeast Anticancer Drug Screen. Data for the sgs1 mgt1 strain (AID 161).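 Also: 0% = growth of cultures given vehicle only.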 The settings on record: S. cerevisiae sgs1 mgt1 strain, stronger effect = higher value. The method in brief:
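Percent growth inhibition was derived by comparing compound-exposed mutant yeast with vehicle-exposed cultures. The strain carries alterations in DNA damage repair.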

Assay [4] is described as follows: NCI Yeast Anticancer Drug Screen. Data for the cln2 rad14 strain (AID 165).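 Also: 0% = growth equal to vehicle treated cultures.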 The following applies: S. cerevisiae cln2 rad14 strain, stronger effect = higher value. The procedure, abridged:
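Relative to vehicle controls, growth inhibition of compound-treated cln2 rad14 yeast was recorded.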

Assay [5] is described as follows: NCI Yeast Anticancer Drug Screen. Data for the bub3 strain (AID 167). The following applies: S. cerevisiae bub3 mutant strain, stronger effect = higher value. The method in brief: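 Readout: yeast growth inhibition, expressed relative to vehicle-only wells. The test organism is a mutant strain from a panel with lesions in DNA repair or checkpoint genes.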
A short description of assay [6]: NCI Yeast Anticancer Drug Screen. Data for the mlh1 rad18 strain (AID 175). The settings on record: S. cerevisiae mlh1 rad18 strain growth inhibition, stronger effect = higher value. The procedure, abridged:
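Test agents were incubated with a yeast strain of defined genotype (DNA damage repair defect). Inhibition of growth was derived by comparison with vehicle-exposed cultures.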

Setting [7] is: at 5.0 µM (retest, dose inferred, filed as 0.5).
Setting [8] is: at 50.0 µM (retest, dose inferred, filed as 5.0).

With `CCOc1ccc(Nc2nc(C)c(C(=O)/C=C/c3ccc(Cl)cc3Cl)s2)cc1`, the growth inhibition in assay [1] (setting [7]) was 25%; in assay [1] (setting [8]), 25%; in assay [1] (at 50.0 µM), 71.1% (active); in assay [2] (setting [7]) it was -6%; in assay [2] (setting [8]), -6%; in assay [2] (at 50.0 µM), 31.9%. The growth inhibition was 8% in assay [3] (setting [7]); 8% in assay [3] (setting [8]); 33% in assay [3] (at 50.0 µM); 6% in assay [4] (setting [7]); 6% in assay [4] (setting [8]); 48.4% in assay [4] (at 50.0 µM). For the same molecule, the growth inhibition was 6% in assay [5] (setting [7]); 6% in assay [5] (setting [8]); 55.5% in assay [5] (at 50.0 µM); 20% in assay [6] (setting [7]); 20% in assay [6] (setting [8]); 17.6% in assay [6] (at 50.0 µM).
In the case of `CCC(C)c1ccc(O)c(C(C)c2ccccc2)c1` (configuration not stated), the growth inhibition was 44% in assay [1] (setting [7]); 70% (active) in assay [1] (setting [8]); 89.6% (active) in assay [1] (at 50.0 µM); 41% in assay [2] (setting [7]); 68% in assay [2] (setting [8]); 92.2% (active) in assay [2] (at 50.0 µM). Also, the growth inhibition is 19% in assay [3] (setting [7]); 97% (active) in assay [3] (setting [8]); 92.9% (active) in assay [3] (at 50.0 µM); 49% in assay [4] (setting [7]); 101% (active) in assay [4] (setting [8]); 90.3% (active) in assay [4] (at 50.0 µM). In addition, the growth inhibition was 15% in assay [5] (setting [7]); 100% (active) in assay [5] (setting [8]); 91% (active) in assay [5] (at 50.0 µM); 40% in assay [6] (setting [7]); 61% in assay [6] (setting [8]); 90.5% (active) in assay [6] (at 50.0 µM).
With `COc1ccc(C2=NN(c3ccccc3)C[N+](c3ccc(C)cc3)=N2)cc1`, the growth inhibition was 6% in assay [1] (setting [7]); 98% (active) in assay [1] (setting [8]); 97.5% (active) in assay [1] (at 50.0 µM); -14% in assay [2] (setting [7]); 99% (active) in assay [2] (setting [8]); 98.2% (active) in assay [2] (at 50.0 µM). For the same molecule, the growth inhibition in assay [3] (setting [7]) was -3%; in assay [3] (setting [8]), 98% (active); in assay [3] (at 50.0 µM), 98.5% (active); in assay [4] (setting [7]), 12%; in assay [4] (setting [8]) it was 98% (active); in assay [4] (at 50.0 µM) it was 97.9% (active). In addition, the growth inhibition in assay [5] (setting [7]) was -1%; in assay [5] (setting [8]) it was 99% (active); in assay [5] (at 50.0 µM) it was 98.2% (active); in assay [6] (setting [7]), 13%; in assay [6] (setting [8]), 98% (active); in assay [6] (at 50.0 µM), 97.8% (active).
For the molecule `Oc1cccc2ccc(/C=C/c3ccccn3)nc12`, the growth inhibition in assay [1] (setting [7]) was 1%; in assay [1] (setting [8]), 98% (active); in assay [1] (at 50.0 µM) it was 97.4% (active); in assay [2] (setting [7]), 2%; in assay [2] (setting [8]), 97% (active); in assay [2] (at 50.0 µM), 97.2% (active). Besides, the growth inhibition in assay [3] (setting [7]) was -6%; in assay [3] (setting [8]) it was 98% (active); in assay [3] (at 50.0 µM), 98.2% (active); in assay [4] (setting [7]), -3%; in assay [4] (setting [8]), 96% (active); in assay [4] (at 50.0 µM) it was 95% (active). Also, the growth inhibition in assay [5] (setting [7]) is -2%; in assay [5] (setting [8]), 98% (active); in assay [5] (at 50.0 µM), 97.1% (active); in assay [6] (setting [7]) it was 2%; in assay [6] (setting [8]), 98% (active); in assay [6] (at 50.0 µM), 98.5% (active).
